Results filed as inconclusive are left out. Entries that show only a call come without a potency. Activity calls are given as the source filed them. Calls come from the whole dose curve; as a rule, active = well fitted inhibition curve with a large enough effect; inconclusive = small, poorly fitted or top-dose-only effect; inactive = no such curve, though single readings can be large or run the other way.
system: Zika virus NS2B-NS3 protease (linked construct); experiment: Primary screen NINDS Rhodamine qHTS for Zika virus inhibitors (AID 1347160); conditions: purified NS2B-NS3 protease, Rhodamine110 substrate fluorescence; series mostly up to 57.1 µM; note: nearly all actives have a fitted effect of over 55% in size
In short: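 Purified linked NS2B-NS3 protease (NS2B hydrophilic domain joined to NS3 protease by flexible linker), 25 nM in 10 mM Tris-HCl pH 8.0, 0.01% Tween 20. Compounds titrated, 15 min preincubation at room temperature; 1.5 microM Rhodamine110 substrate, FITC fluorescence change over 15 min.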

**Q.** `O=C(Nc1nc2ccc([N+](=O)[O-])cc2s1)C1CCCCC1` was tested. Which Potency did it give?
**A.** inactive

**Q.** For `Fc1ccc2c(CCNCc3cccc(OCC(F)(F)C(F)F)c3)c[nH]c2c1`, which Potency is on record?
**A.** inactive

**Q.** For `CC(=O)OC[C@]12[C@H](OC(C)=O)C(=O)[C@@H]3[C@@H](O)[C@@]14O[C@@]3(C)COC(=O)c1cccnc1[C@@H](C)[C@H](C)C(=O)O[C@@H]([C@H](O)[C@@H]2OC(C)=O)[C@]4(C)O`, which Potency is on record?
**A.** inactive

**Q.** How did the Potency turn out when `COc1cc2c(NC3CCN(C(C)C)CC3)nc(N3CCC(F)(F)CC3)nc2cc1OCCCN1CCCC1` was run?
**A.** inactive

**Q.** `C#CCOc1ccc2c(c1)c(-c1ccc(C(C)C)cc1)nc(=O)n2C(C)C` was tested. Which Potency did it give?
**A.** inactive

Source: PubChem BioAssay (NCATS)
